Source: PubChem BioAssay (NCI)
The panel holds about 83,000 compounds, 20% with a hit somewhere; the sample as a whole holds those more often.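 Assay: single dose, 48 h. Readout: percent growth (0 = no net growth; negative = cell death). Active: <10.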 A number with no mark means an inactive call. Active and inactive are the calls of the source.

tested on: HL-60(TB) leukemia; test: NCI-60 one-dose screen, 48 h (100 = growth as untreated, 0 = no growth, -100 = all killed); details: 10 µM unless noted

SMILES | growth
Cc1cc(NCCN(C(C)C)C(C)C)nc(/N=C(\N)Nc2ccc(Cl)c(C(F)(F)F)c2)n1 | -87.9% (active)
O=C(NO)c1ccc(Cn2c(=O)n(CCc3ccccc3)c(=O)c3ccccc32)cc1 | 36.2%
CCN(CC)CCNc1ncnc2c1cnn2-c1ccc(Cl)cc1 | 39.1%
CCN(CC)S(=O)(=O)c1ccc(S(=O)(=O)N2CCC[C@@H](C(=O)N3CCN(C(=O)OC(C)(C)C)CC3)C2)cc1 | 70.5%
COc1cc(/C=N/NC(=O)c2ccc(C(F)(F)F)nc2Nc2ccc(Cl)cc2C)ccc1O | 4.41% (active)
Cc1nc(C)c(C(=O)O)cc1C(=O)O | 106%
Nc1cc(N)c(N=Nc2ccc(S(=O)(=O)O)cc2)cc1N=Nc1ccc(-c2ccc(N=Nc3ccc(O)c(C(=O)O)c3)cc2)cc1 | 111%
CCN(Cc1ccccc1)c1ccc(SC#N)cc1 | 20.3%
COc1cc(C2CC(C3C(=O)N(C)C(=O)N(C)C3=O)=NN2C=O)cc(OC)c1OC (configuration not stated) | 104%
COc1ccc(/C(C#N)=C/c2ccccc2OC)cc1 | -0.826% (active)
Fc1ccccc1C1c2ccccc2-c2nccn21 (configuration not stated) | 76.5%
Clc1ccc(Nc2nc(Nc3ccccc3)nc(Nc3ccc(-c4cc(-c5ccc(Cl)cc5)on4)cc3)n2)cc1 | 55.3%
COc1cc(-c2cc(/C=C3\C(=O)Nc4ccccc43)[nH]n2)cc(OC)c1OC | -12.1% (active)
COC(=O)c1[nH]c(=O)c(C#N)c(C(=O)OC)c1C(=O)c1ccccc1 | 94.8%
COc1ccc2c(c1)[nH]c(=O)c1c3cc(OC)ccc3cn21 | -8.1% (active)
COc1cccc2c1C(=O)c1c(O)c3c(c(O)c1C2=O)C[C@@](O)(/C(C)=N/NC(=O)c1ccc(Cl)cc1)C[C@@H]3OC1CC(N)C(O)C(C)O1 (some centres not stated) | -53.4% (active)
Cc1cc(=O)oc2cc(OCc3cn(CC(O)CO)nn3)ccc12 (configuration not stated) | 110%
Clc1ccc(Nc2scc3[n+]2CCC3)cc1 | 98.3%
C=CCCCCCCCCC(=O)OC(C)C | 117%

SMILES | growth
Oc1ccc(CCCCCCc2ccc(O)cc2)cc1 | 100%
Cc1cc(Cl)nc(NCc2cc(Nc3ccnc4cc(Cl)ccc34)ccc2F)n1 | 42.4%
O=C(/C=C/c1ccc(F)cc1)N1CCN(C(=O)/C=C/c2ccc(C(F)(F)F)cc2)CC1 | 97%
O=C(Nc1cccc(-n2cc(-c3ccncc3)c(-c3ccc(Cl)c(O)c3)n2)c1)c1ccc(N2CCOCC2)c(C(F)(F)F)c1 | 51.6%
O=C(NCCCl)NCCN1c2nc3ccccc3cc2Sc2cc3ccccc3nc21 | 24.3%
COc1cc(C(=C2O[C@@H]([C@H]3COC(C)(C)O3)[C@H]3OC(C)(C)O[C@@H]23)c2cc(OC)c(OC)c(OC)c2)cc(OC)c1OC | 107%
O=C1c2ccccc2C(=O)c2c1ccc(C(Br)Br)c2[N+](=O)[O-] | -37.9% (active)
N=C(N)c1ccc(-c2ccc(-c3ccccc3)o2)o1 | -17% (active)
CC1=C[C@H]2c3c(c(O)c(O)c4oc5ccccc5c(=O)c34)[C@H](c3cc(O)c(O)c4oc5ccccc5c(=O)c34)[C@H]2C(C)(C)C1 | -23% (active)
CCOC(=O)Cc1cc(Br)c(OCc2ccccc2)c(Br)c1 | 71.7%
Cc1ccc(S(=O)(=O)OC2COCOC2C(OS(=O)(=O)c2ccc(C)cc2)C2OCOCC2OS(=O)(=O)c2ccc(C)cc2)cc1 (configuration not stated) | 106%
C=C(C)[C@@H]1CC[C@]2(C(=O)OC)CC[C@]3(C)[C@H](CC[C@@H]4[C@@]5(C)CC/C(=N\OCCC(=NCCC#N)NOCCC#N)C(C)(C)[C@@H]5CC[C@]43C)[C@@H]12 | 0.897% [100 µM] (active)
CCCCOc1ccc(NC(=O)Nc2nnc(C)s2)cc1 | 80.7%
CCCCCCNC(=O)Nc1ccc2cc3ccc(NC(=O)NCCCCCC)cc3nc2c1 | -49% (active)
CNC(=O)c1c(NC(=O)c2ccc(C(C)C)cc2)sc2c1CCC(=O)C2 | -13.9% (active)
O=C(Oc1ccc2c(c1)sc1nc(-c3ccccc3)[nH]c(=O)c12)C(F)(F)F | 2.56% (active)
CSc1nnc(-c2sc3nnc(-c4ccccc4)c(-c4ccccc4)c3c2O)o1 | 107%
N#C/C(=C\c1c(-c2ccccc2)[nH]c2ccccc12)C(=O)c1ccc(Cl)cc1 | 12.7%
